According to PubChem BioAssay (NCI):
The panel holds about 79,000 compounds, 15% with a hit somewhere; the sample as a whole holds those more often. Calls of active or inactive are those of the source. Rule as the data show it: active = growth inhibition above about 70%; inactive = the rest.

Tests used:
[1] = NCI Yeast Anticancer Drug Screen. Data for the rad50 strain (AID 155);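 also: 0% = growth of vehicle-only cultures of the same strain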; details: S. cerevisiae rad50 strain growth inhibition; at 50.0 µM; hits give high values
Summary of the method: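 Readout: growth inhibition relative to vehicle-treated cultures. Compound exposure was carried out in a genetically defined yeast strain deficient in DNA damage repair.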

[2] = NCI Yeast Anticancer Drug Screen. Data for the mec2-1 strain (AID 157); details: S. cerevisiae mec2-1 strain, at 50.0 µM, hits give high values
Summary of the method: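 Growth inhibition is read against vehicle-treated controls after compound exposure of the mec2-1 yeast strain, which is defective in DNA damage repair or cell cycle control.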

[3] = NCI Yeast Anticancer Drug Screen. Data for the sgs1 mgt1 strain (AID 161);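 also: 0% = growth of cultures given vehicle only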; details: S. cerevisiae sgs1 mgt1 strain, at 50.0 µM, hits give high values
Summary of the method: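 Compounds are added to genetically altered yeast, and growth is compared with cultures given vehicle alone to give percent inhibition.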

[4] = NCI Yeast Anticancer Drug Screen. Data for the cln2 rad14 strain (AID 165);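 also: 0% = growth equal to vehicle treated cultures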; details: S. cerevisiae cln2 rad14 strain, at 50.0 µM, hits give high values
Summary of the method: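 Growth inhibition, relative to vehicle-treated controls, is the read-out. The test organism is a yeast strain with defined genetic alterations, cln2 rad14.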

[5] = NCI Yeast Anticancer Drug Screen. Data for the bub3 strain (AID 167); details: S. cerevisiae bub3 mutant strain, at 50.0 µM, hits give high values
Summary of the method: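 Readout: yeast growth inhibition, expressed relative to vehicle-only wells. The test organism is a mutant strain from a panel with lesions in DNA repair or checkpoint genes.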

[6] = NCI Yeast Anticancer Drug Screen. Data for the mlh1 rad18 strain (AID 175); details: S. cerevisiae mlh1 rad18 strain growth inhibition; at 50.0 µM; hits give high values
Summary of the method: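 Cells of a genetically altered yeast strain, deficient in DNA damage repair, were treated with compound. Their growth was then compared with that of vehicle-treated cultures to give inhibition.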

Measured: growth inhibition

CCc1ccc(O[Si](C)(C)C)cc1
inactive: [1] 5.35% | [2] 3.25% | [3] -15.6% | [4] -25.4% | [5] -21.9% | [6] -3.9%

O=C(Cl)C(Cl)(c1ccccc1)c1ccccc1
inactive: [1] 2.15% | [2] 13.6% | [3] 4.15% | [4] -6.9% | [5] 17.1% | [6] 3.75%

CCOC(=O)C(NC(=O)Nc1ccccc1F)(OC)C(F)(F)F (stereo not drawn)
inactive: [1] -23.1% | [2] -38.3% | [3] -75.4% | [4] -4.3% | [5] -28% | [6] -59.6%

O=C(C(=Nc1ccccc1)C(=Nc1ccccc1)C(=O)c1ccccc1)c1ccccc1
inactive: [2] 32.1% | [3] 55.2% | [4] 8.5% | [5] 15.3% | [6] 37%
active: [1] 78.8%

CCOC(=O)c1c(NN)n[nH]c1C
inactive: [1] 8.95% | [2] 13.2% | [3] 24.4% | [4] 4% | [5] 7.1% | [6] 8.85%

Cc1ccc(S(=O)(=O)Nc2cc3c(cc2NC(=O)C(F)(F)F)-c2ccccc2C3)cc1
inactive: [1] 52.8% | [2] -9% | [3] 38.8% | [4] -7.4% | [5] -1.25% | [6] 46%

C(=N\c1oc(-c2ccccc2)nc1SCc1ccccc1)/c1ccccc1
inactive: [1] 2.75% | [2] 11.2% | [3] 23.1% | [4] -19.8% | [5] 7.3% | [6] 25.9%

COc1ccc(/C=N/NC(=O)c2cnc3[nH]c(=O)n(C)c(=O)c3c2)cc1
inactive: [1] 10.7% | [2] 10.3% | [3] 30.6% | [4] 5.45% | [5] 11.2% | [6] 22.4%

C(=C\c1csnn1)/c1cccnc1
inactive: [1] 29.9% | [2] -1.95% | [3] 2.05% | [4] 6.35% | [5] 9.3% | [6] 5.75%

O=C(NC(Cc1ccc(O)cc1)C(=O)O)C(=O)c1c[nH]c2ccc([N+](=O)[O-])cc12 (stereo not drawn)
inactive: [1] 3.45% | [2] 1.45% | [3] -23.1% | [4] 0.45% | [5] 2.8% | [6] 26.9%

CC1=C(/C=C/C(C)=C/C=C/C(C)=C/C=C/C=C(C)/C=C/C=C(\C)C=O)C(C)(C)CCC1
inactive: [1] -18.2% | [2] 4.85% | [3] -9.4% | [4] -1.4% | [5] 4.75% | [6] 0.8%

Cc1c(C)c(O)c(SC(CC(=O)O)C(=O)O)c(C)c1O (stereo not drawn)
inactive: [1] 14.8% | [2] 37.8% | [3] 41.1% | [4] 1.65% | [5] 21.7% | [6] 44.1%

N#CC(C(=O)/C(=N\Nc1nc(=S)[nH]n1N)C(C#N)c1ccc(Cl)cc1)c1ccc(Cl)cc1 (stereo not drawn)
inactive: [1] -13.3% | [2] -10% | [3] -28.6% | [4] 4.45% | [5] -4.4% | [6] -4.95%

OC(c1ccccc1)(c1ccccc1)C1CC1
inactive: [1] 6.2% | [2] -6.9% | [3] 1.6% | [4] 7% | [5] -19.2% | [6] 10.9%

CC(c1ccccc1)n1cnc2c(N(CCO)CCO)ncnc21 (stereo not drawn)
inactive: [1] 2.5% | [2] -1.6% | [3] 9.45% | [4] -4.05% | [5] 9.85% | [6] 11.7%

CC(C)CCOC(=O)C(C)(O)C(Cl)c1ccccc1 (stereo not drawn)
inactive: [1] 2.9% | [2] 2.55% | [3] -13.2% | [4] 1.35% | [5] 6.25% | [6] -6.95%

C1OC2OC3OCOC3C2O1 (stereo not drawn)
inactive: [1] 16.4% | [2] 2.85% | [3] -2.1% | [4] -58.2% | [5] 17% | [6] -8.8%

CCOC1([N+](=O)[O-])c2ccccc2-c2nc3ccccc3cc21 (stereo not drawn)
active: [1] 96.8% | [2] 75.5% | [3] 74% | [5] 78.8% | [6] 92.4%
inactive: [4] 63.7%

Cc1cc2c(=O)cc(-c3ccc(C(=O)O)cc3)oc2c(C(N)=O)c1C
inactive: [1] 4.15% | [2] 14.9% | [3] 23.6% | [4] 23.4% | [5] 11.2% | [6] 12.9%

COC(=O)C(Cc1nc2ccc(Cl)cc2[nH]c1=O)C(=O)C(=O)Nc1cc(C)ccc1C (stereo not drawn)
inactive: [1] -19.2% | [2] 4.85% | [3] -33% | [4] -35.6% | [5] -26.4% | [6] 14.5%

CCOC(=O)c1cnc2c(ccc3ncccc32)c1OCC
inactive: [1] -12.2% | [2] -23.1% | [3] 7.8% | [4] 17.2% | [5] 10.8% | [6] 12.1%

Cc1ccc2c(c1)CCCN2
inactive: [1] 7.2% | [2] 11.2% | [3] 4.65% | [4] 21.6% | [5] 9.8% | [6] 7.55%

C/C(=C/C(C)O)c1ccccc1 (stereo not drawn)
inactive: [1] -13.6% | [2] -3.85% | [3] -15.2% | [4] 4.9% | [5] -6.1% | [6] -6.9%

CN1CCn2c(Br)ccc2C1=O
inactive: [1] 13.6% | [2] -11.6% | [3] -1.55% | [4] 8.45% | [5] 2.65% | [6] -3.3%

CCCCn1cnc2c(SC(C)C)nc(N)nc21
inactive: [1] -13.1% | [2] -2.15% | [3] 17.4% | [4] -24.9% | [5] 8.8% | [6] -16.2%

Cc1ccccc1N(C(=O)C(=O)O)c1ccccc1C
inactive: [1] 1.35% | [2] 7.75% | [3] 8% | [4] 7.95% | [5] -0.5% | [6] 0.15%

CCOC(=O)C1=CC2CCOC2O1 (stereo not drawn)
inactive: [1] -19.8% | [2] -14.8% | [3] 5.85% | [4] -28.7% | [5] -9.5% | [6] 5.5%

CC1=CCCC(C)(C)C1/C=C/C(=O)O (stereo not drawn)
inactive: [1] 8.45% | [2] -7.35% | [3] -8.75% | [4] -36.3% | [5] -18.1% | [6] -9.2%

O=C(Nc1ccc(Cl)c(Cl)c1)c1ccc(C(=O)Nc2ccc(Cl)c(Cl)c2)cc1
inactive: [1] 8.35% | [2] 19.1% | [3] 25.1% | [4] -18.9% | [5] -4.85% | [6] 30.3%

O=C(NCC1CC1)NC(=O)c1c(F)cccc1Cl
inactive: [1] -1.2% | [2] -13% | [3] 12.6% | [4] 20.8% | [5] 36.6% | [6] 9.65%

COc1cc(C2SCC(=O)N2NC(=O)c2ccc(NC(C)=O)cc2)cc(OC)c1OC (stereo not drawn)
inactive: [1] -11.8% | [2] -3.95% | [3] -5.2% | [4] 6.15% | [5] -12.4% | [6] -12.2%

Oc1ccccc1/C=N/n1cnnc1
inactive: [1] 8.55% | [2] 12.2% | [3] -3.5% | [4] -4.85% | [5] -10.3% | [6] -19.2%

O=C(O)c1ccc(C(=O)O)c(C(=O)O)c1.[NH-]C1CCCCC1[NH-].[Pd+2]
inactive: [1] 11.1% | [2] 5.2% | [3] 7.9% | [4] 10.6% | [5] 3.95% | [6] 9.65%

O=[N+]([O-])c1ccccc1C=Nc1ccccc1O
active: [5] 75%
inactive: [1] 56.4% | [2] 44.5% | [3] 52.8% | [4] 24.9% | [6] 66%

CCCCCCCCCCCC(=O)CCCCCCCCCCC
inactive: [1] 4% | [2] 2.2% | [3] 2.75% | [4] -33.9% | [5] -4.15% | [6] -2.7%

CC(=O)NCC(O)C(O)C(O)C(O)COC(=O)c1ccccc1 (stereo not drawn)
inactive: [1] 6.6% | [2] -1.25% | [3] 19.2% | [4] -6.45% | [5] -2.15% | [6] -5%

CCCCOC(=O)/C=C/C(=O)N1CCN(C(=O)/C=C/C(=O)OCCCC)C(C)C1 (stereo not drawn)
inactive: [1] 33.7% | [2] 24.7% | [3] 20.8% | [4] -11.1% | [5] 24.9% | [6] 34.6%

O=C(O)C(c1ccc(-c2ccccc2)cc1)C1CCCCC1 (stereo not drawn)
inactive: [1] 47.9% | [2] 26.4% | [3] 50.2% | [4] 3.35% | [5] 45% | [6] 40.5%
